Inconclusive results are not listed. Entries that show only a call come without a potency. Values without a mark were called inactive. Activity calls are given as the source filed them. Calls follow the shape of the dose curve; as a rule, active = well fitted activation curve with a large enough effect in the repeat runs; inconclusive = weak or mixed curves; inactive = flat fitted curve, though single readings scatter.
Potency is read from the fitted curve at half-maximal effect.

A short description of this test: A CellTox Green Cytotoxicity Assay to monitor cytotoxicity in HEK293 cells - 40 hour (AID 1224871). Also: nearly all actives have a fitted effect of over 45% in size. Conditions: CellTox Green fluorescence; series mostly up to 76.8 µM. From the text: National Center for Advancing Translational Sciences [NCATS]
NIH Chemical Genomics Center [NCGC]
U.S. Environmental Protection Agency [EPA]
National Institutes of Environmental Health Sciences [NIEHS]
National Toxicology Program [NTP]
Cell-based models are critical for drug discovery. Determining the natural cytotoxic effects resulting from test compounds is an essential research activity. A CellTox Green Cytotoxicity Assay to monitor cytotoxicity in real time of continues cell culture during 40 hours of the compound treatment was used to screen Tox21 10K library compounds in Hek293 cells. CellTox Green Cytotoxicity Assay is a nonlytic, homogeneous, biofluorescent method to measure cytotoxicity in cell culture after experimental manipulation. The assay system uses a proprietary asymmetric cyanine dye that is excluded from viable cells but preferentially stains the dead cell's DNA. […] Viable cells produce no appreciable increases in fluorescence. Therefore, the fluorescence signal produced by the binding interaction with dead cell DNA is proportional to cytotoxicity.
The mixture of Hek293 cell suspension and reagents were dispensed at 600cells/6 ul/well in 1536-well tissue culture treated black solid bottom plates using a Multidrop dispenser. After the assay plates were incubated at a 37 C/5% CO2 incubator for 5 hours, 23 nL of compounds dissolved in DMSO, positive and negative controls was transferred to the assay plate by a pintool work station. The plates were incubated at 37 C for 40 hours. The fluorescence intensity were measured at 0h, 8h, 16h, 24h, 32h and 40h time points using ViewLux plate reader during compound treatment.
Turning to `CN(CCCN1c2ccccc2CCc2ccccc21)CC(=O)c1ccc(Cl)cc1`, the Potency entry is “inactive”.

With `C1CCOC1`, the Potency result was “inactive”.

For `CCCCCCCCCC/C=C/C#N`, the Potency result was “inactive”.

Take `O=C(C(Cl)Cl)N1CCOC12CCCCC2`: the Potency entry is “inactive”.

With `COC(=O)c1ccc2cc(C(=O)OC)ccc2c1`, the cytotoxicity increase was 3.01% [at 15.8 µM].

As for `Cc1ccc([N+](=O)[O-])c(N)c1`, the Potency entry is “inactive”.

For `CCCCCCCCCC#N`, the Potency result was “inactive”.

Turning to `CC(C)Nc1nc(N)nc(Cl)n1`, the Potency entry was “inactive”.

With `C[C@@H]1CN(c2c(F)c(N)c3c(=O)c(C(=O)O)cn(C4CC4)c3c2F)C[C@H](C)N1`, the cytotoxicity increase is 6.32% [at 15.8 µM].

Take `OCCN1CCN(CCO)CC1`: the Potency result was “inactive”.

With `CC1=CC(=O)CC(C)(C)C1=O`, the Potency entry is “inactive”.

As to `Cc1c(N)cccc1N`, the Potency entry is “inactive”.

Regarding `CCCOc1ccc2c(c1)CC[C@@H]1[C@@H]2CC[C@]2(C)C(OC)CC[C@@H]12` (stereo not given in full), the Potency result is “inactive”.

As for `CC(C)C(=O)OCC(C)(C)C(O)C(C)C` (stereo not given), the Potency result was “inactive”.

As to `CCCCCCCCc1ccc(S(=O)(=O)O)cc1`, the Potency is 54.5 µM (active).

Regarding `CCOC(=O)NCCC[Si](OCC)(OCC)OCC`, the Potency result was “inactive”.

On to `O=C(O)c1cccc(Cl)c1Cl`, for which the Potency result is “inactive”.

In the case of `CCC/C=C/CO`, the Potency entry was “inactive”.

`CCC1(C)NC(=O)NC1=O` (stereo not given): the Potency entry was “inactive”.

In the case of `CCCNC(C)C(=O)Nc1c(C)csc1C(=O)OC` (stereo not given), the Potency result was “inactive”.

For `CC(=O)OC(C)OC(C)=O`, the Potency result was “inactive”.

As for `O=C(O[C@@H](C(=O)O)[C@@H](OC(=O)c1ccccc1)C(=O)O)c1ccccc1`, the Potency result was “inactive”.

On to `O=C1CCCc2ccccc21`, for which the Potency result was “inactive”.

With `COC(=O)N[C@H](C(=O)N[C@@H](Cc1ccccc1)[C@@H](O)CN(Cc1ccc(-c2ccccn2)cc1)NC(=O)[C@@H](NC(=O)OC)C(C)(C)C)C(C)(C)C`, the Potency result was “inactive”.

As to `CC1=NN(c2cc(Cl)c(S(=O)(=O)O)cc2Cl)C(=O)C1N=Nc1ccc(S(=O)(=O)O)cc1` (stereo not given), the Potency result was “inactive”.

On to `CC/C=C\CCOC(=O)C(C)C`, for which the Potency entry is “inactive”.

Turning to `O=C(O)c1ccccc1Nc1cc(Cl)ccc1C(=O)O`, the cytotoxicity increase was -12.4% [at 15.8 µM].

Turning to `CCCCCCCCOC(=O)CCCCCCCCC(=O)OCCCCCCCC`, the Potency result was “inactive”.

Consider `Cc1cc2nc(N)sc2cc1C`, for which the Potency entry is “inactive”.

Turning to `CCOC(=O)c1cc(=O)c2c(OCC(COc3cccc4oc(C(=O)OCC)cc(=O)c34)OC(=O)[C@@H](N)CCCCN)cccc2o1`, the Potency entry was “inactive”.

On to `FC(F)(F)c1ccccc1`, for which the Potency entry is “inactive”.

On to `CC(C)(C)C1CCCCC1=O` (stereo not given), for which the Potency result is “inactive”.

With `CCOC(=O)C1CC(=O)C(=C(O)C2CC2)C(=O)C1` (stereo not given), the Potency result was “inactive”.

As for `O=C(O)C(=O)Cc1c[nH]c2ccccc12`, the Potency result is “inactive”.

As to `CCCCCCCCCCCCOCCOS(=O)(=O)O`, the Potency is 24.5 µM (active).

Consider `CC(=O)Oc1cc(C(C)C)c(OCCN(C)C)cc1C`, for which the Potency result is “inactive”.

With `CCNCCO`, the Potency entry was “inactive”.

`CCc1nnc(NS(=O)(=O)c2ccc(N)cc2)s1`: the Potency result was “inactive”.

As for `O=[N+]([O-])c1nccn1CO[C@@H](CO)[C@H](O)CO`, the Potency entry was “inactive”.

With `NCCCN1CCN(CCCN)CC1`, the Potency entry is “inactive”.

The values are drawn from PubChem BioAssay (Tox21).
